Measurements reported in PubChem BioAssay AID1159580 (chemical genetic matrix, 2015).
“And” between values parts separate entries of the source, which are not always exact repeats. Equal entries are not always repeated. The campaign covered roughly 5,500 compounds. About 2,000 (36%) were called active. Roughly 18% stayed inconclusive and do not appear here. No stated cut-off is given here; in the data, active means normalized growth mostly below about 0.91 (no sharp cut-off); inconclusive means no clear call, values can overlap the other calls; inactive means mostly above about 0.92. This is one part of the list.

Experiment: chemical genetic growth profiling, strain panel (AID 1159580);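 further: tested at 20 µM; growth read once vehicle control cultures reached saturation at 30 °C; 1 = growth at the plate median or of vehicle wells; lower values mean less growth of the strain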
Details: S. cerevisiae deletion strains, growth OD

Measured: normalized growth

O=C(O)/C=C(\CC(=O)O)C(=O)O
inactive: locus YAL013W, strain DEP1, hits give low values 0.995 | locus YAL021C, strain ccr4, hits give low values 0.998 | locus YAL026C, strain drs2, hits give low values 1 | locus YAL030W, strain snc1, hits give low values 0.993 | locus YBL061C, strain skt5, hits give low values 0.994 | locus YBR009C, strain hhf1, hits give low values 1 | locus YBR021W, strain FUR4, hits give low values 0.981 | locus YBR023C, strain chs3, hits give low values 0.992 | locus YBR171W, strain sec66, hits give low values 0.989 | locus YBR229C, strain ROT2, hits give low values 0.993 | locus YBR231C, strain swc5, hits give low values 0.998 | locus YBR279W, strain paf1, hits give low values 1.01 | locus YCL011C, strain gbp2, hits give low values 1 | locus YCL016C, strain dcc1, hits give low values 1.01 | locus YCL029C, strain bik1, hits give low values 0.968 | locus YCL061C, strain MRC1, hits give low values 0.987 | locus YCL069W, strain vba3, hits give low values 1 | locus YCR088W, strain abp1, hits give low values 0.99 | locus YDL005C, strain med2, hits give low values 0.98 | locus YDL035C, strain GPR1, hits give low values 1 | locus YDL040C, strain nat1, hits give low values 0.985 | locus YDL074C, strain BRE1, hits give low values 0.998 | locus YDL101C, strain DUN1, hits give low values 1 | locus YDL134C, strain PPH21, hits give low values 1.01 | locus YDL185W, strain tfp1, hits give low values 1 | locus YDL192W, strain arf1, hits give low values 0.997 | locus YDR001C, strain nth1, hits give low values 0.995 | locus YDR069C, strain doa4, hits give low values 1.01 | locus YDR101C, strain arx1, hits give low values 0.991 | locus YDR137W, strain rgp1, hits give low values 1.02 | locus YDR159W, strain sac3, hits give low values 0.96 | locus YDR162C, strain NBP2, hits give low values 1.05 | locus YDR195W, strain ref2 0.969 | locus YDR297W, strain sur2, hits give low values 0.996 | locus YDR318W, strain mcm21, hits give low values 0.981 | locus YDR334W, strain swr1, hits give low values 0.981 | locus YDR335W, strain msn5, hits give low values 0.999 | locus YDR388W, hits give low values 0.973 | locus YDR392W, strain spt3, hits give low values 0.992 | locus YDR502C, strain sam2, hits give low values 0.984 | locus YEL003W, strain gim4, hits give low values 1 | locus YEL037C, strain rad23, hits give low values 0.994 | locus YEL061C, strain CIN8 (second series), hits give low values 1 | locus YEL061C, strain CIN8, hits give low values 0.996 | locus YER015W, strain faa2, hits give low values 0.998 | locus YER016W, strain bim1, hits give low values 0.984 | locus YER110C, hits give low values 0.982 | locus YER111C, strain swi4, hits give low values 0.991 | locus YER155C, strain BEM2 (second series), hits give low values 0.983 | locus YER155C, strain BEM2, hits give low values 0.989 | locus YER167W, strain BCK2, hits give low values 0.978 | locus YFR010W, strain ubp6, hits give low values 0.991 | locus YGL078C, strain dbp3, hits give low values 0.984 | locus YGL086W, strain mad1, hits give low values 0.987 | locus YGL167C, strain pmr1, hits give low values 0.986 | locus YGL173C, strain kem1, hits give low values 0.997 | locus YGL227W, strain vid30, hits give low values 0.98 | locus YGL240W, strain doc1, hits give low values 0.974 | locus YGL248W, strain PDE1, hits give low values 1.03 | locus YGL253W, strain hxk2, hits give low values 1 | locus YGR135W, strain pre9, hits give low values 1.02 | locus YGR252W, strain gcn5, hits give low values 1.03 | locus YHR013C, strain ard1, hits give low values 0.999 | locus YHR027C, strain rpn1, hits give low values 0.993 | locus YHR030C, strain SLT2, hits give low values 0.987 and 1.01 | locus YHR079C, strain IRE1 (second series), hits give low values 0.968 | locus YHR079C, strain IRE1, hits give low values 1.01 | locus YHR094C, strain hxt1, hits give low values 0.968 | locus YHR129C, strain ARP1, hits give low values 1 | locus YHR142W, strain chs7, hits give low values 1.01 | locus YHR200W, strain rpn10, hits give low values 0.991 | locus YIL066C, strain RNR3, hits give low values 1.01 | locus YIL073C, strain SPO22, hits give low values 0.952 | locus YIL125W, strain kgd1, hits give low values 0.979 | locus YIR030C, strain dcg1, hits give low values 0.97 | locus YJL092W, strain hpr5, hits give low values 0.994 | locus YJL095W, strain BCK1 (second series), hits give low values 0.997 | locus YJL095W, strain BCK1, hits give low values 1.05 and 1 | locus YJL115W, strain asf1, hits give low values 0.998 | locus YJL129C, strain trk1, hits give low values 0.996 | locus YJL134W, strain LCB3, hits give low values 0.993 | locus YJL154C, strain vps35, hits give low values 0.994 | locus YJL164C, strain tpk1, hits give low values 1.02 | locus YJL166W, strain qcr8, hits give low values 0.998 | locus YJL168C, strain set2, hits give low values 0.969 | locus YJL187C, strain SWE1 (second series), hits give low values 1.02 | locus YJL187C, strain SWE1, hits give low values 0.997 | locus YJR043C, strain POL32, hits give low values 1 | locus YJR066W, strain TOR1, hits give low values 0.972 | locus YJR075W, strain HOC1, hits give low values 1.03 | locus YKL009W, strain mrt4, hits give low values 0.957 | locus YKL068W, hits give low values 0.981 | locus YKL085W, strain MDH1 (second series), hits give low values 0.989 | locus YKL085W, strain MDH1, hits give low values 0.989 | locus YKL160W, strain elf1, hits give low values 0.993 | locus YKR001C, strain vps1, hits give low values 0.956 | locus YKR026C, strain gcn3, hits give low values 0.993 | locus YKR091W, strain srl3, hits give low values 0.999 | locus YLL001W, strain dnm1, hits give low values 1.01 | locus YLL026W, hits give low values 0.988 | locus YLL041C, strain sdh2, hits give low values 1 | locus YLR027C, strain aat2, hits give low values 0.996 | locus YLR039C, strain RIC1, hits give low values 1.02 | locus YLR058C, strain SHM2, hits give low values 1.01 | locus YLR102C, strain apc9, hits give low values 0.974 | locus YLR113W, strain HOG1, hits give low values 1.01 | locus YLR221C, strain rsa3, hits give low values 0.976 | locus YLR258W, strain gsy2, hits give low values 0.986 | locus YLR262C, strain YPT6 (second series), hits give low values 1.01 | locus YLR262C, strain YPT6, hits give low values 1.02 | locus YLR268W, strain sec22, hits give low values 0.977 | locus YLR320W, strain mms22, hits give low values 0.982 | locus YLR330W, strain CHS5, hits give low values 0.99 | locus YLR342W, strain FKS1 (second series), hits give low values 0.99 | locus YLR342W, strain FKS1, hits give low values 0.987 | locus YLR357W, strain rsc2, hits give low values 0.991 | locus YLR370C, strain arc18, hits give low values 0.997 | locus YLR371W, strain rom2, hits give low values 0.972 | locus YLR384C, strain iki3, hits give low values 0.984 | locus YLR418C, strain cdc73, hits give low values 1.01 | locus YML016C, strain PPZ1, hits give low values 0.986 | locus YML032C, strain rad52, hits give low values 0.986 | locus YML120C, strain ndi1, hits give low values 1 | locus YML124C, strain tub3, hits give low values 0.97 | locus YMR058W, strain fet3, hits give low values 0.997 | locus YMR078C, strain ctf18, hits give low values 0.975 | locus YMR125W, strain sto1, hits give low values 0.997 | locus YMR129W, hits give low values 0.996 | locus YMR205C, strain PFK2, hits give low values 1.01 | locus YMR223W, strain ubp8, hits give low values 0.996 | locus YMR231W, strain pep5, hits give low values 0.967 | locus YMR307W, strain GAS1, hits give low values 1.06 | locus YNL067W, strain RPL9B, hits give low values 1.03 | locus YNL071W, strain lat1, hits give low values 1 | locus YNL128W, strain TEP1, hits give low values 1 | locus YNL153C, strain GIM3, hits give low values 1.04 | locus YNL183C, strain NPR1, hits give low values 0.979 | locus YNL209W, strain ssb2, hits give low values 1 | locus YNL233W, strain BNI4, hits give low values 1.02 | locus YNL248C, strain rpa49, hits give low values 0.995 | locus YNL250W, strain rad50, hits give low values 0.982 | locus YNL271C, strain bni1, hits give low values 0.972 | locus YNL298W, strain CLA4, hits give low values 0.978 | locus YNL307C, strain MCK1, hits give low values 0.982 | locus YNL322C, strain KRE1 (second series), hits give low values 0.99 | locus YNL322C, strain KRE1, hits give low values 0.998 | locus YNR049C, strain mso1, hits give low values 0.992 | locus YNR052C, strain pop2, hits give low values 0.971 | locus YOL006C, strain TOP1, hits give low values 0.969 | locus YOL012C, strain htz1 0.984 | locus YOL147C, strain pex11, hits give low values 0.986 | locus YOR001W, strain rrp6, hits give low values 0.969 | locus YOR061W, strain CKA2, hits give low values 0.988 | locus YOR069W, strain VPS5, hits give low values 0.989 | locus YOR070C, strain gyp1, hits give low values 0.981 | locus YOR080W, strain dia2, hits give low values 0.985 | locus YOR083W, strain WHI5, hits give low values 1.01 | locus YOR106W, strain vam3, hits give low values 1.01 | locus YOR136W, strain idh2, hits give low values 0.98 | locus YOR144C, strain elg1, hits give low values 0.984 | locus YOR184W, strain ser1, hits give low values 0.999 | locus YOR231W, strain MKK1, hits give low values 1.05 | locus YOR265W, strain rbl2, hits give low values 0.995 | locus YOR270C, strain vph1, hits give low values 1.04 | locus YOR290C, strain snf2, hits give low values 0.964 | locus YOR316C, strain cot1, hits give low values 0.97 | locus YPL051W, strain arl3, hits give low values 0.989 | locus YPL055C, strain LGE1, hits give low values 1.03 | locus YPL078C, strain atp4, hits give low values 1 | locus YPL106C, strain sse1, hits give low values 0.997 | locus YPL240C, strain hsp82, hits give low values 0.996 | locus YPL241C, strain CIN2, hits give low values 0.993 | locus YPL256C, strain CLN2, hits give low values 1 | locus YPR119W, strain clb2, hits give low values 0.957 | locus YPR141C, strain kar3, hits give low values 0.975 | locus YPR163C, strain tif3, hits give low values 0.984 | locus YPR167C, strain met16, hits give low values 0.951 | strain wtn01, hits give low values 0.954
